Measured values from PubChem BioAssay (Tox21).
Unmarked numbers belong to inactive results. Results filed as inconclusive are left out. A call without a number means that no potency is given here. Calls of active or inactive are those of the source. Unless noted, calls come from the whole dose curve; as a rule, active = well fitted curve in the direction sought with a large enough effect in the repeat runs; inconclusive = weak or mixed curves; inactive = no such curve, though single readings can be large; an effect the other way counts as inactive or inconclusive.

Tests used:
[1] = target: Thyrotropin-releasing hormone receptor (Homo sapiens) (UniProt P34981); assay: qHTS assay to identify small molecule agonists of the thyrotropin-releasing hormone receptor (TRHR) signaling pathway (AID 1346891; calls by dose curve; note: series mostly up to about 58 µM)
Summary of the method: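 HEK293 cells expressing TRHR plated 18 h at 37 C/5% CO2, calcium dye-loaded 2 h at 37 C, then compound added (agonist mode); kinetic calcium fluorescence read 3 min at 1 s intervals; 15 concentrations in triplicate.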

[2] = Human pregnane X receptor (PXR) small molecule agonists, qHTS cell viability counter screen (AID 1346977); note: nearly all actives have a fitted effect of over 50% in size
Summary of the method: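 PXR-Luc HepG2 cells (2,000/well, 5% charcoal-stripped FBS) preincubated 5 hr, then exposed to compounds 24 hr at 37 C. Viability read in the same wells by CellTiter-Fluor fluorescence, reagent added at 23 hr, 1 hr incubation.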

[3] = Caspase-3/7 induction in CHO-K1 cells by small molecules, qHTS cell viability counter screen (AID 1346979); note: nearly all actives have a fitted effect of over 35% in size
Summary of the method: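 Wild-type CHO-K1 cells (1,500/well) treated with compound after 5 h plating; after 16 h at 37C, viability read as CellTiter-Fluor fluorescence following 1 h reagent incubation, in the same wells as the caspase read.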

[4] = Caspase-3/7 induction in CHO-K1 cells by small molecules, qHTS assay (AID 1346980); note: nearly all actives have a fitted effect of over 15% in size
Summary of the method: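 Wild-type cells were seeded at 1,500 per well and settled 5 hr at 37 C, 5% CO2, then exposed to DMSO-dissolved compounds for 17 hr. Caspase-Glo 3/7 reagent was added, and luminescence was read after 30min at room temperature.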

[5] = Caspase-3/7 induction in HepG2 cells by small molecules, qHTS cell viability counter screen (AID 1346981); note: series mostly up to about 92 µM; nearly all actives have a fitted effect of over 30% in size
Summary of the method: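 The parent HepG2 line is plated at 2,000 cells per well and rested 5 hr before compound pinning from DMSO stocks. Following a 16-hr treatment at 37 C, a fluorogenic live-cell substrate (CellTiter-Fluor) reports viability after 1 hr.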

[6] = target: Cytochrome P450 2D6 (Homo sapiens) (UniProt P10635); assay: Cytochrome P450 Family 2 Subfamily D Member 6 (CYP2D6) small molecule antagonists: luciferase reporter qHTS assay (AID 1671196); note: nearly all actives have a fitted effect of over 50% in size; note: potency is the fitted concentration of half-maximal effect
Summary of the method: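 Quantitative HTS of Tox21 chemicals against CYP2D6 using a luminescent proluciferin substrate. After NADPH addition, 1 h room-temperature reaction; luminescence recorded 20 min post detection reagent.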

[7] = target: Cytochrome P450 2C19 (Homo sapiens) (UniProt P33261); assay: Cytochrome P450 Family 2 Subfamily C Member 19 (CYP2C19) small molecule antagonists: luciferase reporter qHTS assay (AID 1671197); note: nearly all actives have a fitted effect of over 65% in size; note: potency is the fitted concentration of half-maximal effect
Summary of the method: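 First, compounds are pinned into enzyme-substrate mix and held 10 min at room temperature. Second, NADPH regeneration solution is added and plates incubate 1 h at 37C. Third, detection reagent is added and luminescence read after 20 min.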

[8] = target: Cytochrome P450 1A2 (Homo sapiens) (UniProt P05177); assay: Cytochrome P450 Family 1 Subfamily A Member 2 (CYP1A2) small molecule antagonists: luciferase reporter qHTS assay (AID 1671199); note: nearly all actives have a fitted effect of over 50% in size; note: potency is the fitted concentration of half-maximal effect
Summary of the method: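 Quantitative high-throughput format using the P450-Glo CYP1A2 system. Reaction initiated by NADPH regeneration solution, 1 h at room temperature, then stopped with detection reagent; luminescence measured 20 min later.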

[9] = target: Cytochrome P450 3A4 (Homo sapiens) (UniProt P08684); assay: Cytochrome P450 Family 3 Subfamily A Member 4 (CYP3A4) small molecule antagonists: luciferase reporter qHTS assay (AID 1671201); note: nearly all actives have a fitted effect of over 50% in size; note: potency is the fitted concentration of half-maximal effect
Summary of the method: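 P450-Glo CYP3A4 luminescent assay: compounds preincubated 10 min at room temperature with enzyme and proluciferin substrate, NADPH regeneration added, 1 h room-temperature reaction, stopped with luciferin detection reagent; luminescence read after 20 min. Ketoconazole positive control.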

[10] = Caspase-3/7 induction in HepG2 cells by small molecules, qHTS assay (AID 1346978); note: nearly all actives have a fitted effect of over 15% in size
Summary of the method: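 Wild-type HepG2 cells (2,000/well) were settled 5 h at 37 C, 5% CO2, then exposed to compounds in DMSO for 17 h. Caspase-3/7 activity was read by luminescence 30 min after adding Caspase-Glo 3/7 reagent at room temperature.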

[11] = target: Nuclear receptor subfamily 1 group I member 2 (Homo sapiens) (UniProt O75469); assay: Human pregnane X receptor (PXR) small molecule agonists, qHTS assay (AID 1346982); note: nearly all actives have a fitted effect of over 35% in size; note: potency is the fitted concentration of half-maximal effect
Summary of the method: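 After plating in 5% charcoal-stripped FBS and a 5 hr rest, PXR-Luc HepG2 cells received compounds in DMSO. Following 24 hr at 37 C, ONE-Glo was added and light output read.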

[12] = target: Cytochrome P450 2C9 (Homo sapiens) (UniProt P11712); assay: Cytochrome P450 Family 2 Subfamily C Member 9 (CYP2C9) small molecule antagonists: luciferase reporter qHTS assay (AID 1671198); note: nearly all actives have a fitted effect of over 50% in size; note: potency is the fitted concentration of half-maximal effect
Summary of the method: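 CYP2C9 activity was measured with a P450-Glo proluciferin substrate. Enzyme–substrate mix was held with compound for 10 min at room temperature, then NADPH regeneration solution was added for 1 h at 37C. Luciferin product was read as luminescence.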

[13] = target: Voltage-gated inwardly rectifying potassium channel KCNH2 (Homo sapiens) (UniProt Q12809); assay: Human Ether-a-go-go-Related Gene (hERG) channel small molecule antagonists: fluorescence cell-based qHTS assay (AID 1671200); note: nearly all actives have a fitted effect of over 50% in size; note: potency is the fitted concentration of half-maximal effect
Summary of the method: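 hERG-U2OS cells plated overnight at 37 C, loaded with FluxOR II dye 1 h at RT in dark; after 10 min, thallium stimulus added. Fluorescence (480/540 nm) read kinetically for 2 min at 1 s intervals.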

[14] = target: Nuclear receptor subfamily 1 group I member 2 (Rattus norvegicus) (UniProt Q9R1A7); assay: Rat pregnane X receptor (rPXR) activation by small molecules, qHTS assay (AID 1346983); details: rPXR luciferase reporter cells, One-Glo luminescence, 24 h; max activation: active compounds read high; note: nearly all actives have a fitted effect of over 20% in size; note: potency is the fitted concentration of half-maximal effect
Summary of the method: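 Cell-based rPXR luciferase reporter assay, 2,000 cells per well, rested 5hr at 37 C before compound addition in DMSO, then 24 hr at 37 C. One-Glo reagent was added and luminescence read after 30 min at room temperature.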

[15] = target: Nuclear receptor subfamily 1 group I member 2 (Homo sapiens) (UniProt O75469); assay: CYP3A4 induction through human pregnane X receptor (PXR) by small molecules, qHTS assay (AID 1346984); note: nearly all actives have a fitted effect of over 40% in size; note: potency is the fitted concentration of half-maximal effect
Summary of the method: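 Human PXR activation is tracked via CYP3A4 promoter-luciferase in DPX-2 (HepG2) cells. Compounds treat cells for 24hr at 37C, and luminescence is read after One-Glo.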

[16] = target: Nuclear receptor subfamily 1 group I member 2 (Homo sapiens) (UniProt O75469); assay: Human pregnane X receptor (PXR) activation by small molecules, qHTS assay (AID 1346985); note: nearly all actives have a fitted effect of over 40% in size; note: potency is the fitted concentration of half-maximal effect
Summary of the method: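 DPX-2 cells (HepG2 co-transfected with a PXR response element and a CYP3A4-promoter luciferase construct) were seeded at 2,000 per well, rested 5 hr at 37C, then exposed to DMSO-dissolved compounds for 24 hr. Activation was read as luciferase luminescence.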

Cytochrome P450 1A2 (Homo sapiens), sequence (P05177 whole entry, looked up): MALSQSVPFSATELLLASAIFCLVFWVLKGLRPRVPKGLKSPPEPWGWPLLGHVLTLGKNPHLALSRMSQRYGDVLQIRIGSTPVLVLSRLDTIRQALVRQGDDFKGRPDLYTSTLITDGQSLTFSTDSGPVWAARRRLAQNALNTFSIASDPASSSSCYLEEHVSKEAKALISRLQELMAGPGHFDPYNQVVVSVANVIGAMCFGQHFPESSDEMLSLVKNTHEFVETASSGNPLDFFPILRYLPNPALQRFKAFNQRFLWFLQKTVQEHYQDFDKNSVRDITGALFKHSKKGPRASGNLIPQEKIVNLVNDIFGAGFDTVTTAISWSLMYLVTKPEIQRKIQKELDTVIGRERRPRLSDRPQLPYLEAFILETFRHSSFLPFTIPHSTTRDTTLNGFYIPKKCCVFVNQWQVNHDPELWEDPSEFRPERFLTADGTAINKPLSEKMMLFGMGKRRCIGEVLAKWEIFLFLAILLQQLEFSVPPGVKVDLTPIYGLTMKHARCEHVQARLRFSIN
Cytochrome P450 3A4 (Homo sapiens), sequence (P08684 whole entry, looked up): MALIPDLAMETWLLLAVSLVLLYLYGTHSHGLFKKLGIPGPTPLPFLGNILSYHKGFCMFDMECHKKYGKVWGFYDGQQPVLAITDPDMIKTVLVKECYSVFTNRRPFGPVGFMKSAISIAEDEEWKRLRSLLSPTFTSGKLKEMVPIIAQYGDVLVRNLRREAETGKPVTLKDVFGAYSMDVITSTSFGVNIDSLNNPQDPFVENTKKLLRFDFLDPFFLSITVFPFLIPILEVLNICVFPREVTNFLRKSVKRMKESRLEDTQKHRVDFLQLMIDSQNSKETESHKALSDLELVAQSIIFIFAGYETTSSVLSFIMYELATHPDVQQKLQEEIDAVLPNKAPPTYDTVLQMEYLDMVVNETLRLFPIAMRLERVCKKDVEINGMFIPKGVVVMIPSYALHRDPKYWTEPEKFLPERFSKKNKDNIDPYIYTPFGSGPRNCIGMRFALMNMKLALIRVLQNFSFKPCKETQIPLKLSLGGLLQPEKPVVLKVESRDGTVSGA
Cytochrome P450 2D6 (Homo sapiens), sequence (P10635 whole entry, looked up): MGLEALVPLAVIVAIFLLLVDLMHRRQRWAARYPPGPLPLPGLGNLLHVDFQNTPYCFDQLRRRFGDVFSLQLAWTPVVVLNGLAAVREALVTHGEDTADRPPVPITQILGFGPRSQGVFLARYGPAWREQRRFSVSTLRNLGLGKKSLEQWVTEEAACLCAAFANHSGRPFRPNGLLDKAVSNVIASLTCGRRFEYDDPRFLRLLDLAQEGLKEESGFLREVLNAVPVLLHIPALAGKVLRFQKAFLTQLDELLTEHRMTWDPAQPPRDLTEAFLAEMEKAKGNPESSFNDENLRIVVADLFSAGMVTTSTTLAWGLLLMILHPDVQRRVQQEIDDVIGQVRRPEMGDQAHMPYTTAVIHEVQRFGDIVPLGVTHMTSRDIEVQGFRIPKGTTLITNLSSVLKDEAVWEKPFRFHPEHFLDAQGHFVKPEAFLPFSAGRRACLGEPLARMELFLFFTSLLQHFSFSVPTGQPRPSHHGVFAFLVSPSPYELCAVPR
Voltage-gated inwardly rectifying potassium channel KCNH2 (Homo sapiens), sequence (Q12809 whole entry, looked up): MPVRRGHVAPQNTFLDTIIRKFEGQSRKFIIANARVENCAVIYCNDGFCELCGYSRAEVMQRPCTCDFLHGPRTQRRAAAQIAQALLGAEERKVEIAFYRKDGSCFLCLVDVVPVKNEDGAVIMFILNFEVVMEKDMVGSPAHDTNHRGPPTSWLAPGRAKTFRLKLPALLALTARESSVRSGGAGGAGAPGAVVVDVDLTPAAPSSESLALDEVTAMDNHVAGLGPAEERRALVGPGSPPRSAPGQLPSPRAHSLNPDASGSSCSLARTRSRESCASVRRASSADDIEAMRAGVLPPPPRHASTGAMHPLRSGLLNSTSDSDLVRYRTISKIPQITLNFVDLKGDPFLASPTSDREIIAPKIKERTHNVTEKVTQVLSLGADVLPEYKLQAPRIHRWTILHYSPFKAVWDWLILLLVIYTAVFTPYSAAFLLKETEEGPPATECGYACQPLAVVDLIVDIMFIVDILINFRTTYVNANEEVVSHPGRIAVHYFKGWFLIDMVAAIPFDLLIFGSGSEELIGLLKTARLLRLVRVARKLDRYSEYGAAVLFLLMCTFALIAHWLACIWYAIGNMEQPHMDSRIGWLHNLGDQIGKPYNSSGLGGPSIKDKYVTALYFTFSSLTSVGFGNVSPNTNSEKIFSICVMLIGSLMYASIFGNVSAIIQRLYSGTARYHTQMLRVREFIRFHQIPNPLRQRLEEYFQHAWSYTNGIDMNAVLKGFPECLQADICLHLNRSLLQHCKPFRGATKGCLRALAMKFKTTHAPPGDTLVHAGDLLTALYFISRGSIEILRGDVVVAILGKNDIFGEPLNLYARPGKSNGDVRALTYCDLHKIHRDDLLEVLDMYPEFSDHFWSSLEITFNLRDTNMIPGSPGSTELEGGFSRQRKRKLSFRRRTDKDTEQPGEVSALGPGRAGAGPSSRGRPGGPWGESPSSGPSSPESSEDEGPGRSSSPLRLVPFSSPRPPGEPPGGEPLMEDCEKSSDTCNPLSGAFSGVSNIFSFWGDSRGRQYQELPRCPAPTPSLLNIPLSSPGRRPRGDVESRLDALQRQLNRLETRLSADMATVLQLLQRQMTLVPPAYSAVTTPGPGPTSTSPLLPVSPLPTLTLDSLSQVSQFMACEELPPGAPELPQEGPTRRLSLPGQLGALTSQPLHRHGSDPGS
Thyrotropin-releasing hormone receptor (Homo sapiens), sequence (P34981 whole entry, looked up): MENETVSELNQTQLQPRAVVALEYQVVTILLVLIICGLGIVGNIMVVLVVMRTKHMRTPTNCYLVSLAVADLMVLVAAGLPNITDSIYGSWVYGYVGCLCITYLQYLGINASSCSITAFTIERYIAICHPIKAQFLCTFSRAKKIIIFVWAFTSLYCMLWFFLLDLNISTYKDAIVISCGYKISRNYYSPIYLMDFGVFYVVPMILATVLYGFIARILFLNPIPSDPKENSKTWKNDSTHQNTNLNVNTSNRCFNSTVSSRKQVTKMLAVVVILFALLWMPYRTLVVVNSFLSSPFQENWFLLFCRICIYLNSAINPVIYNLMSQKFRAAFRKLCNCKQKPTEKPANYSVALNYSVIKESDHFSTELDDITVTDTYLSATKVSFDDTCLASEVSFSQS
Nuclear receptor subfamily 1 group I member 2 (Rattus norvegicus), sequence (Q9R1A7 whole entry, looked up): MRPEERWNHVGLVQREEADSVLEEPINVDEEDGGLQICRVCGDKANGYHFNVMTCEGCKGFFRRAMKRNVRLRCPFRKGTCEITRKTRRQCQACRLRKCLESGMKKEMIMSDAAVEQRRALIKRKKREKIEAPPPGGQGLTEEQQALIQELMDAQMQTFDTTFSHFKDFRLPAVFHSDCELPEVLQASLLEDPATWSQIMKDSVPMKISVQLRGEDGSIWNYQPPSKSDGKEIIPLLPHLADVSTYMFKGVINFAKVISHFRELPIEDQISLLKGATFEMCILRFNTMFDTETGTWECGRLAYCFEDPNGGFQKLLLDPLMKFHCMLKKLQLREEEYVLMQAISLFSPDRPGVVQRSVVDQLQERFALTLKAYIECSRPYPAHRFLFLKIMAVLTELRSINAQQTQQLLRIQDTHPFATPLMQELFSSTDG
Nuclear receptor subfamily 1 group I member 2 (Homo sapiens), sequence (O75469 whole entry, looked up): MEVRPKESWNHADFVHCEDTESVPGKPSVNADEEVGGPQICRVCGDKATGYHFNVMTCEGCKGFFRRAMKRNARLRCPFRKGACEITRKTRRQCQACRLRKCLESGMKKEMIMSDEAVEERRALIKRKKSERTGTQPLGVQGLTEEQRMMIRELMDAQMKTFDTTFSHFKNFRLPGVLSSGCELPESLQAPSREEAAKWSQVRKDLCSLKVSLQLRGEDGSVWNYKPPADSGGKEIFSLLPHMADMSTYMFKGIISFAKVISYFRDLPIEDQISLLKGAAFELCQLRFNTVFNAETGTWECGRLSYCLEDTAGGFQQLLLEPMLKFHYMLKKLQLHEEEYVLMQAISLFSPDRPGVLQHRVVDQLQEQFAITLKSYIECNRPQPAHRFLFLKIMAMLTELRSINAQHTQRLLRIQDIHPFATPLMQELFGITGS
Cytochrome P450 2C19 (Homo sapiens), sequence (P33261 whole entry, looked up): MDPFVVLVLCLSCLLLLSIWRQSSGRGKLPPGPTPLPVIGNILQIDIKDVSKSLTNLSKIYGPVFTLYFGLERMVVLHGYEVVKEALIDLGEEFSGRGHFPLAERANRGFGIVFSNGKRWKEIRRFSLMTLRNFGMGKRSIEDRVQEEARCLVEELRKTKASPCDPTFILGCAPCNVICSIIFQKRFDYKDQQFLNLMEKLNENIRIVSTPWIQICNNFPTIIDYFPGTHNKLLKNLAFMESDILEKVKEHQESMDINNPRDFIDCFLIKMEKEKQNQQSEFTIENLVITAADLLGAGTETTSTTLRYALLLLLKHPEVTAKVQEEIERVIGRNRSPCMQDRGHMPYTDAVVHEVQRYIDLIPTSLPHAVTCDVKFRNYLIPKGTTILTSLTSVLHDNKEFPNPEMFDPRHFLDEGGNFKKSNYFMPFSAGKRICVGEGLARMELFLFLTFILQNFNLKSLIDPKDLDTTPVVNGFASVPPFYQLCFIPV
Cytochrome P450 2C9 (Homo sapiens), sequence (P11712 whole entry, looked up): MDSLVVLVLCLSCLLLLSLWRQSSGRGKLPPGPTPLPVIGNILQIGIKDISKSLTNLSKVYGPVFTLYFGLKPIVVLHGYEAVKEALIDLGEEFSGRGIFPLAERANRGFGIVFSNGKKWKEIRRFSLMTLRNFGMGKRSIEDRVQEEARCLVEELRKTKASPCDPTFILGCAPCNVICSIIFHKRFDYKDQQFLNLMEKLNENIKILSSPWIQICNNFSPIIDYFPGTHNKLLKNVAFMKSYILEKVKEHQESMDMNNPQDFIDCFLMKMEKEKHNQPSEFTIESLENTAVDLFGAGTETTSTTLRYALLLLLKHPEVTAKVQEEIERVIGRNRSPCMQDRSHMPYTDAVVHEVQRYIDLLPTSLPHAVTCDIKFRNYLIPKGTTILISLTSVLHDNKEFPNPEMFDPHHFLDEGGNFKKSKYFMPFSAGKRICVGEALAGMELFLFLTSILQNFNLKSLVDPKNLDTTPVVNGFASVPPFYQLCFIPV

Structure (SMILES)	Potency [1]	Potency [2]	Potency [3]	outcome [4]	Potency [5]	Potency [6]	Potency [7]	Potency [8]	Potency [9]	Potency [10]	Potency [11]	Potency [12]	Potency [13]	Potency [14]	max activation [14] [%]	Potency [15]	Potency [16]
OCC(CBr)(CBr)CBr	inactive	inactive	inactive	inactive	inactive	inactive	inactive	inactive	inactive								
Cc1ccccc1C(=O)Nc1ccc(C(=O)N2CCCC(O)c3cc(Cl)ccc32)c(C)c1 (stereo not given)	inactive	inactive		inactive	inactive		inactive	inactive		inactive	inactive	15.5 µM (active)	inactive				
COc1ccc2nc(NC(=O)Nc3ccccc3)sc2c1	inactive	inactive		inactive		inactive	21.9 µM (active)	12.3 µM (active)	inactive	inactive	1.88 µM (active)		inactive	0.199 µM (active)			
OCCN(CCO)c1ccccc1	inactive	inactive		inactive	inactive	inactive		inactive	inactive	inactive	inactive		inactive				
NCCCN1CCN(CCCN)CC1	inactive	inactive	inactive	inactive	inactive		inactive		inactive	inactive	inactive	inactive	inactive				
C1CCOC1	inactive	inactive	inactive	inactive	inactive					inactive			inactive				
O=C1CCC(C2CCCCC2)CC1	inactive	inactive	inactive	inactive	inactive	inactive				inactive			inactive				
CC(=O)Nc1ccc(C)c(Cl)c1	inactive	inactive	inactive	inactive	inactive	inactive	22.4 µM (active)	8.94 µM (active)	39.9 µM (active)	inactive		inactive	inactive				
Cc1ncc(CO)c(CN)c1O	inactive	inactive		inactive	inactive	inactive		inactive	inactive	inactive	inactive	inactive	inactive		-1.2	inactive	inactive
CCCCNc1ccc(C(=O)OCCN(CC)CC)cc1	inactive	inactive	inactive	inactive	inactive	3.89 µM (active)	inactive		inactive	inactive							
NC1=NCC2c3ccccc3Cc3ccccc3N12 (stereo not given)	inactive	inactive	inactive	inactive	inactive					inactive					0.173		
CC(CNC1CCCCC1)OC(=O)c1ccccc1 (stereo not given)	inactive	inactive	inactive	inactive	inactive					inactive			inactive				
CCCOc1ccc2c(c1)CC[C@@H]1[C@@H]2CC[C@]2(C)C(OC)CC[C@@H]12 (stereo not given in full)	inactive	inactive		inactive	inactive	15.5 µM (active)			inactive	inactive	inactive						
CCOc1ccc(NC(N)=O)cc1	inactive	inactive		inactive	inactive	inactive	inactive	35.6 µM (active)	inactive	inactive	inactive	inactive	inactive				
Cc1nc(-c2ccccn2)ncc1C(=O)Nn1cc(C)c2cc(F)ccc21	inactive	inactive			inactive	44.8 µM (active)	56.4 µM (active)	31.7 µM (active)	7.96 µM (active)	inactive	4.86 µM (active)	1.59 µM (active)	inactive				
CN1CCN(C2=Nc3cc(F)ccc3Cc3ccccc32)CC1	inactive		inactive	inactive	inactive	4.9 µM (active)	inactive			inactive	inactive		inactive		2.35	25.1 µM (active)	22.4 µM (active)
Cc1nc(N)nc(N)c1-c1ccc(Cl)c(Cl)c1	inactive		inactive	inactive	inactive	2.19 µM (active)	inactive	inactive	inactive	inactive	inactive						
O=C1Nc2ccc([N+](=O)[O-])cc2C1=O	inactive			inactive		7.09 µM (active)	5.63 µM (active)	22.4 µM (active)		inactive	inactive	35.5 µM (active)	inactive				
CNCCC(Oc1ccccc1OC)c1ccccc1 (stereo not given)	inactive		inactive	inactive	inactive	0.977 µM (active)	inactive			inactive			8.49 µM (active)				
